In PubChem BioAssay (NCI):
Compounds without any hit were thinned out: in the full panel of roughly 83,000, 20% have a hit.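 For each line, cells grew in 96-well plates with the test compound present at a single concentration for 48 hours.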 A number with no mark means an inactive call. Activity calls are given as the source filed them. The calls were made as follows: active = growth percent below 10; inactive = the rest.

System: HL-60(TB) leukemia
Assay: NCI-60 one-dose screen, 48 h (100 = growth as untreated, 0 = no growth, -100 = all killed)
Settings: 10 µM unless noted

Structure (SMILES)	growth
C#CCOc1ccccc1C(Nc1ccccc1)c1nnnn1C1CCCCC1 (stereo not given)	91.6%
Brc1cccc(-c2cc(-c3ccc4c(c3)OC=CO4)[nH]n2)c1	14.7%
COc1ccc(CCN2C(=O)CSC2=S)cc1	54.6%
CCOC(=O)c1c(NC(=O)c2ccc(C(F)(F)F)cc2)sc2c(CN3CCN(C)CC3)c(O)ccc12	-36.8% (active)
CC(Nc1c(C#N)cnc2ccc(-c3cnc(N)nc3)cc12)c1ccccc1 (stereo not given)	20.1%
O=C1C[C@@H](c2ccccc2)Oc2c(Cc3ccccc3O)c(O)c(Cc3cc(Cc4cc(Cc5ccccc5O)ccc4O)ccc3O)c(O)c21	95.1%
COc1ccc(-c2nnc(SCc3ccc(O)c4ncccc34)o2)cc1	18.3%
Cc1ccc(-c2nnc(SCc3ccc(O)c4ncccc34)n2-c2ccccc2)cc1	0.292% (active)
COc1ccc(/C=C/C(=O)c2nnn(-c3ccc(Br)cc3)c2C)cc1OC	47.1%
CNCc1cccc2c1OCCCCCCC(C)(O)CC(C)(C)S(=O)(=O)c1ccc(cc1)-c1cnc(N)c(n1)C(=O)N2 (stereo not given)	-44.1% (active)
CN1CCN(Cc2ccc(NC(=O)c3cncc(C#Cc4cnc5ccc(OCC6(C)COC6)nn45)c3)cc2C(F)(F)F)CC1	-27.6% (active)
COCCNc1ccc2ncc(C#Cc3cncc(C(=O)Nc4ccc(CN5CCN(C)CC5)c(C(F)(F)F)c4)c3)n2n1	0.694% (active)
O=C1CCC(N2C(=O)c3ccc(NS(=O)(=O)c4ccccc4OC(F)(F)F)cc3C2=O)C(=O)N1 (stereo not given)	-20.1% (active)
COC[C@]12CCC(C)(C)C[C@H]1C1=CC[C@@H]3[C@@]4(C)CCCNC(C)(C)[C@@H]4CC[C@@]3(C)[C@]1(C)CC2	-65.3% (active)
Cc1ccc(/C=C/CC(=O)Nc2ccc(C(=O)Nc3ccc(F)cc3N)nc2)cn1	-19.6% (active)
ClC(Cl)c1nc(-c2cccs2)n2nc(-c3ccccc3)cc2n1	0.604% (active)
O=C(CSc1nc2ccccc2c(=O)n1-c1ccccc1)Nc1cccc(C(=O)/C=C/c2ccccc2)c1	99.1%
CCC(=C(c1ccc(OCCN2CCCCCC2)cc1)c1ccc(OCCN2CCCCCC2)cc1)c1ccc(Cl)cc1	-38.8% (active)

Structure (SMILES)	growth
COc1ccc(N)cc1C(=O)Nc1cccc(-c2cc(=O)c3c(OC)c(OC)c(OC)cc3o2)c1	58.1%
Cc1cccc(NC(c2cc3cccc4ccc5cccc2c5c43)c2nnnn2C(C)(C)C)c1C (stereo not given)	91.9%
N=c1c2cc(-c3ccccc3)oc2ncn1/N=C/c1ccc(Cl)cc1	116%
Cc1[nH]c(C(=O)Nc2ccccc2OCc2cccc(C(=O)NC3CCNC3)c2)c(Cl)c1Cl (stereo not given)	71.4%
O=c1[nH][nH]c(-c2ccc(F)cc2)c1-c1nc2ccccc2s1	103%
CN1CCN(Cc2ccc(NC(=O)c3cncc(C#Cc4cnc5ccc(OCC(C)(C)O)nn45)c3)cc2C(F)(F)F)CC1	1.93% (active)
Oc1ccc(CSc2nnc(-c3cnccn3)n2-c2ccccc2)c2cccnc12	14.4%
C=C(C)[C@@H]1CC[C@]2(C(=O)ON)CC[C@]3(C)[C@H](CC[C@@H]4[C@@]5(C)C/C(=C/c6ccc(Br)cc6)C(=O)C(C)(C)[C@@H]5CC[C@]43C)[C@@H]12	43.6%
COc1ccccc1/C=C/C(=O)c1nnn(-c2ccc(C(=O)O)cc2)c1C	83.2%
CCc1cccc2c3c(sc12)C(c1ccc(F)cc1)C(C#N)=C(/N=C/c1ccc(Cl)cc1)O3 (stereo not given)	7.08% (active)
CC1=Cc2ccccc2OC12C=Cc1ccccc1O2 (stereo not given)	106%
CCn1c2ccc(/C=N/N(C)S(=O)(=O)CCN(C)C)cc2c2cc(/C=N/N(C)S(=O)(=O)CCN(C)C)ccc21	42.5%
Cc1cc(C(=O)Nc2ccc(SC#N)cc2)c(C)o1	47.7%
Cc1noc(C)c1CSc1nc2ccccc2n1-c1ccccc1	111%
CN(Cc1ccccc1)S(=O)(=O)/N=C1\NC(=O)NC1=C(Cl)Cl	-29.8% (active)
Cc1cc(C(NC(=O)CCCCCNc2cccc3c2C(=O)N(C2CCC(=O)NC2=O)C3=O)c2ccc3c(c2)OC(F)(F)O3)c(O)c2ncccc12 (stereo not given)	19.7%
Cc1sc2c(c1C)c(=O)nc1c(-c3nc(-c4ccc(F)cc4)no3)n[nH]n12	103%
